Screening data as filed in PubChem.
BoNT F protease: blocks Botulinum neurotoxin F light chain protease. Multiplex microsphere protease cleavage assay, flow cytometry. inhibition, % at 10 µM. actives 0.22% (n = 360,000); in the data active = inhibition above about 35%, passing the limit was not always enough; inconclusive = no clear call, values can overlap the other calls; note: plate controls were buffer without enzyme for full effect and enzyme alone for no effect
Bead autofluor: flagged as autofluorescent in microsphere protease counterscreen; compound autofluorescence counterscreen, microsphere flow cytometry; stronger effect = higher value; fluorescence intensity (test concentration not listed); actives 3.1% (n = 360,000); AID 624483; in the data active = fluorescence intensity above about 16000; inconclusive = no clear call, values can overlap the other calls
BH1578 lux ind: induces V. cholerae light production without autoinducers; activation, % at 18.7 µM; actives 0.16% (n = 350,000); V. cholerae BH1578 lux reporter, luminescence, 6 h; AID 588436; in the data active = activation mostly above about 9.7%, no sharp cut-off; inconclusive = no clear call, values can overlap the other calls; inactive = mostly below about 3.7%
BJeLR viability: kills HRASV12-expressing BJeLR cells. BJeLR (HRASV12) viability, CellTiter-Glo ATP luminescence, 48 h. inhibition, % (concentration not given with the values). actives 0.17% (n = 300,000); in the data active = inhibition above about 50%; inconclusive = no clear call, values can overlap the other calls
Anthrax LF prot: inhibitors of Bacillus anthracis lethal factor protease. AID 588501. inhibition, % at 10 µM. P15917. multiplex microsphere protease cleavage assay, LF. actives 0.12% (n = 360,000); note: plate controls were buffer without enzyme for full effect and enzyme alone for no effect
BoNT A protease: blocks Botulinum neurotoxin A light chain protease | multiplex microsphere protease substrate cleavage, flow cytometry | inhibition, % at 10 µM | actives 0.17% (n = 360,000) | AID 588499; note: plate controls were buffer without enzyme for full effect and enzyme alone for no effect
Active calls of the source: *; i = inactive; ? = inconclusive; nt = no result given. In the library only some 3.7% were active in any assay of this set; here they are far more common. Cut-off read from the data, not from the text of the source, unless noted: active = inhibition above about 30%; inconclusive = no clear call, values can overlap the other calls; inactive = below that.

SMILES	BoNT F protease	Bead autofluor	BH1578 lux ind	BJeLR viability	Anthrax LF prot	BoNT A protease
O=C1CCC(c2ccccc2)N1C(=O)c1cccnc1 (stereo not drawn)	1	23368*	0	4	-2	-1
CCCCOc1ccc(CN(C)c2ncnc(N)n2)cc1	1	22920*	-1	3	-3	?
COC(=O)[C@H](Cc1ccccc1)NC(=O)NCCC1=CCCCC1	-2	24338*	-1	7	0	?
O=S(=O)(c1ccc2c(c1)OCCO2)N1CCC(c2nc3ccc(Cl)cc3[nH]2)CC1	4	15046	i	0	3	4
S=C(Nc1ccc(Cl)c(Cl)c1)NC1CCCCC1	-5	21140*	i	-3	1	-2
CC(C)OC(=O)c1cccnc1SCc1cc(=O)n2ccccc2n1	-5	24425*	-3	4	0	-2
COc1cc(CNCCO)ccc1OCC(=O)Nc1ccc(Br)cc1	-3	22933*	i	8	-1	2
CCOC(=O)CSc1nnc(CNC(=O)c2ccc(S(=O)(=O)N3CCCCC3)cc2)n1C	7	20926*	-1	nt	-5	5
CC1(C(=O)NS(=O)(=O)c2ccc(C#N)cc2)CCN1C(=O)C1(c2ccccc2)CC1 (stereo not drawn)	-3	3282	-5	nt	8	0
CCN(CC)C(=O)CSc1nc2c(sc(=S)n2CC)c(=O)n1-c1ccccc1	-4	22153*	4	-8	-7	?
CCCCNC(=O)c1ccc(CS(=O)(=O)c2cccc(C(F)(F)F)c2)o1	1	21163*	0	5	1	2
CCN(CC)C(=O)C1=C(C)N(Cc2ccc(C(C)(C)C)cc2)C(=O)C(CC(=O)NCc2ccco2)C1 (stereo not drawn)	-2	3518	0	nt	-2	0
O=C(NC(Cc1ccccc1)C(=O)O)c1ccc(S(=O)(=O)N2CCOCC2)cc1 (stereo not drawn)	-1	19429*	i	-2	-1	0
COc1cc(CCN(C(=O)c2cc3ccccc3[nH]2)C(c2ccccn2)c2nc3ccccc3[nH]2)cc(OC)c1 (stereo not drawn)	-2	4265	nt	nt	0	-1
CC(Oc1ccc2oc(-c3ccccc3)c(C(=O)O)c2c1)C(=O)O (stereo not drawn)	-1	16623*	i	-6	-4	0
CC1(C)CC(=O)C2=C(C1)N(CC1CCCO1)C(=O)C2(NC(=O)c1cccnc1)C(F)(F)F (stereo not drawn)	-6	17055*	i	-7	0	-3
C[C@H]1CCCCO[C@H](CN(C)S(=O)(=O)c2cn(C)cn2)[C@@H](C)CN([C@@H](C)CO)C(=O)c2cc(NS(=O)(=O)c3ccccc3)ccc2O1	0	3459	-1	nt	-2	0
Brc1cnc2nc(SC/C=C/c3ccccc3)[nH]c2c1	?	3188	i	4	6	2
CCOC(=O)C1=C(CSc2nccn2C)NC(=O)NC1c1ccc2c(c1)OCO2 (stereo not drawn)	-1	2739	-7	-3	-1	0
Cc1ccc(OCC(=O)N2CCCC(CCC(=O)N(C)CCc3ccccn3)C2)cc1 (stereo not drawn)	-1	2294	0	1	-1	0
CC(C)(C)c1nnc(N/N=C/c2cc(Br)ccc2O)n(N)c1=O	-20	8250	0	85*	-2	-2
COc1ccc(NC(=O)c2csc3c2CCCC3)cc1	-3	23873*	0	-7	-2	-1
N#Cc1nc(COc2ccc(F)cc2)oc1N1CCC(Cc2ccccc2)CC1	-3	16803*	i	0	-5	-1
CCOC(=O)/C(C#N)=C1\Nc2ccccc2N=C1N(CC(C)C)CC(C)C	30	9201	6	10	27	38*
CC(=O)c1cccc(S(=O)(=O)N2CCCC(c3nc(-c4ccc(C)o4)no3)C2)c1 (stereo not drawn)	-3	17085*	0	-7	-2	?
SMILES	BoNT F protease	Bead autofluor	BH1578 lux ind	BJeLR viability	Anthrax LF prot	BoNT A protease
CC(=O)NCCNc1nc2cc(-c3ccc(C(=O)N4CCN(C)CC4)cc3)sc2c(=O)n1C	-1	3675	0	nt	8	0
COc1cc(Cl)cc(C2NC(=O)NC(C)=C2C(C)=O)c1OCC(=O)O (stereo not drawn)	-4	16937*	-4	0	-4	-3
CCCCNC(=O)c1cc(-c2ccc(OC)cc2)on1	3	10529	-1	7	-3	1
Cc1ccc(C(=O)Nc2ccccc2C(=O)N2CC(C)OC(C)C2)cc1 (stereo not drawn)	-5	4037	-6	nt	-2	0
O=C(O)c1ccc(Cn2ccc3ccccc32)o1	?	4333	i	-7	-12	?
O=C(c1cnc2ccc(Cl)cc2c1Cl)N1CCOCC1	-3	4329	i	-5	-2	-1
CCOCCCNC(=O)c1c[nH]c2cc(OC)ccc2c1=O	-3	4571	-1	4	-2	0
Cn1c(=O)c2c(ncn2CC(=O)NC[C@H]2O[C@@H](n3cnc4c(N)ncnc43)[C@H](O)[C@@H]2O)n(C)c1=O	-4	3826	i	nt	1	-1
O=C(Nc1ccccc1)c1ccc(Nc2c([N+](=O)[O-])cc([N+](=O)[O-])c3ccccc23)cc1	-1	2045	0	5	-1	0
Cc1ccc(S(=O)(=O)N2CCN(C(=O)c3cc(-c4cccs4)nn3-c3ccccc3)CC2)cc1	-33	?	-4	-7	-2	-26
O=C(O)CCCN1C(=O)/C(=C/c2ccc(-c3nc4ccccc4s3)o2)SC1=S	1	2489	-3	-8	40*	30*
N#CCC1c2ccccc2CCN1C(=O)Nc1cccc(Cl)c1 (stereo not drawn)	-6	23621*	0	7	-9	-2
COc1ccc(C(=O)Nc2n[nH]c(-c3ccncc3)n2)cc1	-4	18001*	0	-1	-4	-6
O=C(Nc1ccc(NC(=O)c2sc3ccccc3c2Cl)cc1Cl)c1ccco1	14	19130*	i	8	-7	8
CNCc1ccccc1OCC(=O)Nc1ccccc1OC	-5	17627*	0	8	-2	-4
Cc1ccccc1COC(=O)c1cc([N+](=O)[O-])ccc1N1CCOCC1	9	4132	i	3	2	3
COc1ccc(NC(=O)N2CCn3c2nc2ccccc23)cc1	0	19709*	i	-3	-1	1
CCOCCCN1CN(Cc2ccco2)CNC1=S	-6	4161	i	1	6	0
CCCCOCCCNC(=O)c1cccs1	-13	13122	-12	-2	1	-1
CC1(C(=O)NS(=O)(=O)C2CC2)CCCN(C(=O)c2ccc(F)cc2Cl)C1 (stereo not drawn)	0	3618	1	nt	-9	-1
O=C(Cn1nc(-c2ccccc2)ccc1=O)Nc1ccc(N2CCN(C(=O)c3ccccc3)CC2)cc1	0	22910*	i	7	-1	1
O=C1O[C@@H](c2ccccc2)C[C@@H](O)C(=O)CCCCc2ccccc21	3	6046	nt	nt	-2	0
